Bioassay records (PubChem BioAssay)
Compounds with a hit are over-represented: about 0.37% of the library has one in this group of screens.
CatL block = inhibitors of human cathepsin L, biochemical; Procathepsin L (Homo sapiens), P07711; purified cathepsin L, fluorogenic substrate, fluorescence; inhibition, %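 (tested at 10 µM)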; 0.17% of 58,000 active; in the data active means inhibition above about 45%;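 further: 0% = enzyme with no compound and 100% = no enzyme blank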
Target sequence (P07711 114-288 limits assumed): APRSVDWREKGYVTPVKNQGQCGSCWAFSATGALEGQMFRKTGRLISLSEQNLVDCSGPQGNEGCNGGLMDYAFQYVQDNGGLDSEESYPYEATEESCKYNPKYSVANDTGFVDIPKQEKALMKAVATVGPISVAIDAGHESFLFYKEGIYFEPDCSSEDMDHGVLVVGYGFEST
Target sequence (P07711 292-333 limits assumed): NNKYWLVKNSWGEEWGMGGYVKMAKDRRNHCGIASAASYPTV
TNAP act mid DEA = human TNAP enzyme activators, primary screen, biochemical, luminescent, intermediate phosphate acceptor level; Alkaline phosphatase, tissue-nonspecific isozyme (Homo sapiens), P05186; purified TNAP, CDP-star luminescence, 100 mM DEA, 30 min; stronger effect = higher value; scale: 0 levamisole-inhibited, 1 vehicle-only enzyme; activation factor at 20 µM; 64,000 tested, under 10 active;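 active means activation factor of at least 2 at 20 µM, relative to controls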
CatB inh = human cathepsin B inhibitors, primary screen, biochemical, fluorogenic substrate. inhibition, %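 (tested at 10 µM)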. 0.1% of 63,000 active. P07858. purified cathepsin B, fluorescence; in the data active means inhibition above about 21%;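 further: 0% = enzyme with no compound and 100% = no enzyme blank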
CatB mixtures = cathepsin B inhibitors from pooled compounds, primary screen, biochemical, compound mixtures, AMC fluorescence; P07858; Purified cathepsin B, AMC dipeptide fluorescence; inhibition, %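 (ten-compound pools at 5 µM per compound and 50 µM total)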; 0.06% of 62,000 active; AID 488, 2006; in the data active means inhibition above about 22%, passing the limit was not always enough;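 further: 0% = enzyme without compound and 100% = no enzyme blank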
MMP13 inh = human MMP13 inhibitors, primary screen, biochemical, FRET peptide cleavage; Collagenase 3 (Homo sapiens), P45452; MMP-13 fTHP FRET cleavage, Mca fluorescence; inhibition, % at 4 µM; 0.07% of 65,000 active; AID 570, 2006;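 active means inhibition above the mean of compound-free control plate wells plus 3 SD, cut at about 14% in these data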;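 further: 0% = DMSO wells and 100% = wells with reference MMP-13 inhibitor after basal subtraction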
CatS inh = inhibitors of human cathepsin S, biochemical, compound mixtures; P25774; recombinant cathepsin S, AMC dipeptide fluorescence, pooled mixtures; inhibition, %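 (tested at 5 µM per compound within 10-compound mixtures)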; 0.06% of 62,000 active; AID 501, 2006; in the data active means inhibition above about 32%, passing the limit was not always enough;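 further: 0% = enzyme without compound and 100% = blank without enzyme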
* hit, by the source's call; . = not tested or not shown.

SMILES	CatL block	TNAP act mid DEA	CatB inh	CatB mixtures	MMP13 inh	CatS inh
O=C(Nc1cc(C(F)(F)F)ccc1N1CCOCC1)C1Cc2ccccc2CN1C(=O)c1ccco1 (stereo unspecified)	6.9	0.9	-3.8	-3.2	-2.3	-6.1
Nc1ccc2ncccc2c1N	79.4*	0.9	7.3	.	-1.4	.
CCOc1ccccc1NC(=O)CCC(=O)O	-0.1	0.9	0.8	10.4	-2.5	-4.5
CCC(=O)Nc1nonc1-c1nc2ccccc2n1Cc1ccccc1	8.2	0.8	3.7	1.3	-37.5	-3.1
COC(=O)c1ccc(NC(=O)c2ccc(CN3CCOCC3)cc2)cc1	84.1*	0.9	1.3	1.2	-0.4	6.4
CCOc1nc(Nc2ccc(-c3nc4ccccc4o3)cc2)nc(N2CCOCC2)n1	-38.3	0.9	-8.6	0.5	-200.0	-4.6
N#CCOc1nc(N2CCOCC2)nc(N2CCOCC2)n1	3.9	0.9	-1.1	8.3	0.7	13.3
